Test results from publication PMC7862700, “An all-to-all approach to the identification of sequence-specific readers for epigenetic DNA modifications on cytosine”.

How the values were obtained:
Test in all cases: DAPPL (digital affinity profiling via proximity ligation, sequencing); 10 mM Tris-HCl pH 7.5, 50 mM NaCl, 1 mM DTT, 4% glycerol, room temperature, 30 min; GST-TFs on glutathione beads, 16-mer random dsDNA library, 0.1% formaldehyde crosslink after washing; high values mean tight binding
FEV = molecular target: T1, FEV (Homo sapiens, UniProt Q99581 1-238); settings: protein: recombinant; tags: N-terminal GST; dsDNA, one strand shown
T1 sequence: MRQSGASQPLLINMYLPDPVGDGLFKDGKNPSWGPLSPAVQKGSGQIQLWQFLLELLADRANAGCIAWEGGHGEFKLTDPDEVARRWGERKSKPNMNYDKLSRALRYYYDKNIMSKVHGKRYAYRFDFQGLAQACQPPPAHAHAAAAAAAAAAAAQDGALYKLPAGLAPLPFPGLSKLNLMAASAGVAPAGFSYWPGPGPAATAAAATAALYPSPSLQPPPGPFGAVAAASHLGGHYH
Method in brief: (§1)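 Yeast served to express human transcription factors as GST fusions, which were then captured on glutathione beads and labelled with DNA barcodes. Pooled with a tag-only sample, they were incubated with 200 nmole of a 16-mer random double-stranded DNA library for 30 min at room temperature in Tris/NaCl/DTT/glycerol buffer, washed, crosslinked with 0.1% formaldehyde, ligated by proximity, amplified by PCR and sequenced. Dividing each hexamer's read frequency for a factor by its frequency for the tag-only sample gives the binding signal.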

ETV5 = ETV5 (Homo sapiens, UniProt P41161 1-510); settings: protein: recombinant; tags: N-terminal GST; dsDNA, one strand shown
ETV5, sequence (P41161 whole entry): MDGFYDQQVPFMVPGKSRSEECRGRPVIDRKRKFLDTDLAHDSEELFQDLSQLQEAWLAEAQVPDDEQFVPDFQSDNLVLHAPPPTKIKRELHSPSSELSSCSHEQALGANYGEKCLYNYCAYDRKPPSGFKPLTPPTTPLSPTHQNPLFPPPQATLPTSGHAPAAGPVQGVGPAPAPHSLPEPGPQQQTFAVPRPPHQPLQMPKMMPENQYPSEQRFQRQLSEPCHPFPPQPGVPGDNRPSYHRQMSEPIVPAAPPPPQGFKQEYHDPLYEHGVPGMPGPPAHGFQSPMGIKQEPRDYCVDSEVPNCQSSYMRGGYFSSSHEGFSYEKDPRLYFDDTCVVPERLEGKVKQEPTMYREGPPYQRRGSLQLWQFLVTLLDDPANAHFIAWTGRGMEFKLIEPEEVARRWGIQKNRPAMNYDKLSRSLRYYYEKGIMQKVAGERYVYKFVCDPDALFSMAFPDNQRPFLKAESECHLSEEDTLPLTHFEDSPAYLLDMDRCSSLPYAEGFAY
Method in brief: as §1

HSF1 = HSF1 (Homo sapiens, UniProt Q00613 1-529); settings: protein: recombinant; tags: N-terminal GST; chain copies: 3; dsDNA, one strand shown
HSF1, sequence (Q00613 whole entry): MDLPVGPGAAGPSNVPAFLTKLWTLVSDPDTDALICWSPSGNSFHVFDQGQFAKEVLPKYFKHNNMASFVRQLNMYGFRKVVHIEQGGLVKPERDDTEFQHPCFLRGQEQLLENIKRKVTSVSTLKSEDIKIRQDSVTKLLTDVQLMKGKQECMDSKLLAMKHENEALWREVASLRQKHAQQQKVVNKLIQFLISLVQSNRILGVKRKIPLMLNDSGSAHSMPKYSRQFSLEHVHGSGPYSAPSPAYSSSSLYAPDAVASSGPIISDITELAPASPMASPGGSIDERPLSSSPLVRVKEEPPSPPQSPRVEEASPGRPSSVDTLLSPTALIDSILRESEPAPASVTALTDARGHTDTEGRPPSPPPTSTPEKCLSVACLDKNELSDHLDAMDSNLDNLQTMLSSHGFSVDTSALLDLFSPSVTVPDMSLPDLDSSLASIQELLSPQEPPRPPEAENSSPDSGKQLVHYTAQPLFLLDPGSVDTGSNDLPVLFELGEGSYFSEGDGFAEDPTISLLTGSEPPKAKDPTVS
Method in brief: as §1

SPIC = molecular target: T2, SPIC (Homo sapiens, UniProt Q8N5J4 1-248); settings: protein: recombinant; tags: N-terminal GST; dsDNA, one strand shown
T2 sequence: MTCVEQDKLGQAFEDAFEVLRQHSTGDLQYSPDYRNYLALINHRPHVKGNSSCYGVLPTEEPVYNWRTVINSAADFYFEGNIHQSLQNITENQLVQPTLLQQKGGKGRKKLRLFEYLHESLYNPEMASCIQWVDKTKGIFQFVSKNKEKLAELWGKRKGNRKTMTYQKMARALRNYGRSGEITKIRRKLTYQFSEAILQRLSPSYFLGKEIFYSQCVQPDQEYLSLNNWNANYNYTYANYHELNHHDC
Method in brief: as §1

ELF4 = ELF4 (Homo sapiens, UniProt Q99607 1-663); settings: protein: recombinant; tags: N-terminal GST; dsDNA, one strand shown
ELF4, sequence (Q99607 whole entry): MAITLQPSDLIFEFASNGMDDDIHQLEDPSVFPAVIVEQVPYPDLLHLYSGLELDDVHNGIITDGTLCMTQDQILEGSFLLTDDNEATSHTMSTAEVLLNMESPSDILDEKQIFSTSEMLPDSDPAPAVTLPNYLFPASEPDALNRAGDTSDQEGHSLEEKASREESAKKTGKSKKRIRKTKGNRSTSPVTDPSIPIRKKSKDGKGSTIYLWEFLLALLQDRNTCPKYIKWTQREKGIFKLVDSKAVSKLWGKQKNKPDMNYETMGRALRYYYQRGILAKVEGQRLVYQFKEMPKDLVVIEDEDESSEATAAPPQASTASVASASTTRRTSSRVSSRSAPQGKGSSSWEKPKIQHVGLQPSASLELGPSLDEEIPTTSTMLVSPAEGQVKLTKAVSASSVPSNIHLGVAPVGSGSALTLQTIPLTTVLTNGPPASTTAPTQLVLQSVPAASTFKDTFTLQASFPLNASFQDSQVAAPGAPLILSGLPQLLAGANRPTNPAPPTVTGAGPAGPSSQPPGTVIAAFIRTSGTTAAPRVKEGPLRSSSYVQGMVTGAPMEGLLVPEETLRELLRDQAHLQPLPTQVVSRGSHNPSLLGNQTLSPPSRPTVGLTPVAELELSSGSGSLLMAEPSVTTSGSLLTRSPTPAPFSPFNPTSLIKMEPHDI
Method in brief: as §1

ELK4 = molecular target: T3, ELK4 (Homo sapiens, UniProt P28324-2 1-405); settings: protein: recombinant; tags: N-terminal GST; dsDNA, one strand shown
T3 sequence: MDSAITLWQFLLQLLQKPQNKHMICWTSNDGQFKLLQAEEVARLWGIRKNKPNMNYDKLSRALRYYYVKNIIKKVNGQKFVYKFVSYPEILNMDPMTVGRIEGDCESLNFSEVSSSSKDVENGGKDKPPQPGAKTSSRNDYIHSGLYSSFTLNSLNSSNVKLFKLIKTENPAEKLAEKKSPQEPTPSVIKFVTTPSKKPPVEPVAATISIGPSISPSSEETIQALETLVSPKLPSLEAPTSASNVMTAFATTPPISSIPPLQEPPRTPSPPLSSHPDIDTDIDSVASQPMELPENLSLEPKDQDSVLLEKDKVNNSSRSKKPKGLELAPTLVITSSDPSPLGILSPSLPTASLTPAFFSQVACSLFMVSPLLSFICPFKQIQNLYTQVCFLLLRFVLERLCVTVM
Method in brief: as §1

ETV2 = molecular target: T4, ETV2 (Homo sapiens, UniProt O00321 1-342); settings: protein: recombinant; tags: N-terminal GST; dsDNA, one strand shown
T4 sequence: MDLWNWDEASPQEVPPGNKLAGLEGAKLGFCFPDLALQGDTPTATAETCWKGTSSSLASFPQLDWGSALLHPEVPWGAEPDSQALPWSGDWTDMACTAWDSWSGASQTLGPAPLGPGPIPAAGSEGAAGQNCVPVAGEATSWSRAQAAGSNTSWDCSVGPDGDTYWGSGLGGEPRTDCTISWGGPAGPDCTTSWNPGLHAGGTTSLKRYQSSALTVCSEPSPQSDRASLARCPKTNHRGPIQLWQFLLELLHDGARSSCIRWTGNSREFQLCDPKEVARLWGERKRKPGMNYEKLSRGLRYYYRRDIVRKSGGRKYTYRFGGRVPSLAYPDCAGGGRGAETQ
Method in brief: as §1

ELF3 = molecular target: T5, ELF3 (Homo sapiens, UniProt P78545 1-371); settings: protein: recombinant; tags: N-terminal GST; dsDNA, one strand shown
T5 sequence: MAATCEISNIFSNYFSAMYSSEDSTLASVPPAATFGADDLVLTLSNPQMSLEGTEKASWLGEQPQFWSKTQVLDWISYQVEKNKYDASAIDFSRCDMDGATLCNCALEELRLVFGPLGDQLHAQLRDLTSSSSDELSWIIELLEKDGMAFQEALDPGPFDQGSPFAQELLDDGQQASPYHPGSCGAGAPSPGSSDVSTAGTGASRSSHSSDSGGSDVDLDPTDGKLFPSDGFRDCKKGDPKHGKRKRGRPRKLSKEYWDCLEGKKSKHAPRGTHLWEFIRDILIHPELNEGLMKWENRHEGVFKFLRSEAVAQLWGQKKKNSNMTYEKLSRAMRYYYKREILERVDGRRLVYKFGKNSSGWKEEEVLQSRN
Method in brief: as §1

CRX = CRX (Homo sapiens, UniProt O43186 1-299); settings: protein: recombinant; tags: N-terminal GST; dsDNA, one strand shown
CRX, sequence (O43186 whole entry): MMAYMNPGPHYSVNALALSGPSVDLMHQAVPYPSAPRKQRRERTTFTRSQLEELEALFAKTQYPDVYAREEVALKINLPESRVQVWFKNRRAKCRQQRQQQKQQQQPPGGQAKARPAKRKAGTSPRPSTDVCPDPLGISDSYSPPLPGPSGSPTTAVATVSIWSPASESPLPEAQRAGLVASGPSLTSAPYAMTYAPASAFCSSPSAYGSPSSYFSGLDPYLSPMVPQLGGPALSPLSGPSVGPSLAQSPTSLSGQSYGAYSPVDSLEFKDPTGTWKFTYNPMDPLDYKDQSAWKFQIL
Method in brief: as §1

ETV1 = ETV1 (Homo sapiens, UniProt P50549 1-477); settings: protein: recombinant; tags: N-terminal GST; dsDNA, one strand shown
ETV1, sequence (P50549 whole entry): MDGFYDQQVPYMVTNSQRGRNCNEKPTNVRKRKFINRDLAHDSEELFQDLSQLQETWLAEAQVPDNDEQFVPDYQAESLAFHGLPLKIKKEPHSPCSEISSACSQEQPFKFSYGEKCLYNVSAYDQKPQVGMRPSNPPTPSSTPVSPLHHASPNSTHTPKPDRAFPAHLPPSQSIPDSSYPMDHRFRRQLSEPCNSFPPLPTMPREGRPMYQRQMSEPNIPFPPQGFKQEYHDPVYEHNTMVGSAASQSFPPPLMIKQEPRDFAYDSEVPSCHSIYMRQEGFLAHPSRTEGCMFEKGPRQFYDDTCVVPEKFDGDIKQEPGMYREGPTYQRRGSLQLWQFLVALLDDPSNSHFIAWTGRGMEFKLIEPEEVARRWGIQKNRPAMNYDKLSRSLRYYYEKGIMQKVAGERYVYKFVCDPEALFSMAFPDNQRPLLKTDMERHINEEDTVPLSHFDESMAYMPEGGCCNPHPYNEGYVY
Method in brief: as §1

ERF = molecular target: T6, ERF (Homo sapiens, UniProt P50548 1-548); settings: protein: recombinant; tags: N-terminal GST; dsDNA, one strand shown
T6 sequence: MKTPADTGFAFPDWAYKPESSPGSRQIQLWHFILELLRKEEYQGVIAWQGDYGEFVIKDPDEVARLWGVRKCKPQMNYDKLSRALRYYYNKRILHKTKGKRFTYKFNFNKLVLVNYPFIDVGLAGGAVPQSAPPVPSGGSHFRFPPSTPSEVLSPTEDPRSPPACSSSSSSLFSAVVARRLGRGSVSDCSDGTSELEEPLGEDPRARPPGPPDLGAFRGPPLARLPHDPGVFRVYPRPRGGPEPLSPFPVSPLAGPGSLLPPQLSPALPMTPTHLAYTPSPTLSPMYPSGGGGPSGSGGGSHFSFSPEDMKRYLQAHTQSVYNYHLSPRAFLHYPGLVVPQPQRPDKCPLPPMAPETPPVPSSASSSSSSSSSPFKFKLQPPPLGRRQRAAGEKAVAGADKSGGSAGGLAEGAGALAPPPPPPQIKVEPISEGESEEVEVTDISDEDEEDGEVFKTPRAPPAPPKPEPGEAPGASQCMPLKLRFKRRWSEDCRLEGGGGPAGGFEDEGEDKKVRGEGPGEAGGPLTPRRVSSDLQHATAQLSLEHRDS
Method in brief: as §1

ETV3L = molecular target: T7, ETV3L (Homo sapiens, UniProt Q6ZN32 1-361); settings: protein: recombinant; tags: N-terminal GST; dsDNA, one strand shown
T7 sequence: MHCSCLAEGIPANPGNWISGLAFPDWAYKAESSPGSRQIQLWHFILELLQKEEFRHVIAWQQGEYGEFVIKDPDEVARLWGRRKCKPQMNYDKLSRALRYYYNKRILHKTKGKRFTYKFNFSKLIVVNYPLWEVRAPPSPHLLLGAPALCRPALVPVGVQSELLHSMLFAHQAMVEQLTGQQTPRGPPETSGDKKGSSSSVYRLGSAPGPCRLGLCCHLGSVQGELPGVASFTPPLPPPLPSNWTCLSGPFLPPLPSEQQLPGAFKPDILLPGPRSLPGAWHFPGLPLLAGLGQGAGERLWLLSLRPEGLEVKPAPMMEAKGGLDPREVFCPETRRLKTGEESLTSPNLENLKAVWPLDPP
Method in brief: as §1

ETS2 = molecular target: T8, ETS2 (Homo sapiens, UniProt P15036 1-469); settings: protein: recombinant; tags: N-terminal GST; dsDNA, one strand shown
T8 sequence: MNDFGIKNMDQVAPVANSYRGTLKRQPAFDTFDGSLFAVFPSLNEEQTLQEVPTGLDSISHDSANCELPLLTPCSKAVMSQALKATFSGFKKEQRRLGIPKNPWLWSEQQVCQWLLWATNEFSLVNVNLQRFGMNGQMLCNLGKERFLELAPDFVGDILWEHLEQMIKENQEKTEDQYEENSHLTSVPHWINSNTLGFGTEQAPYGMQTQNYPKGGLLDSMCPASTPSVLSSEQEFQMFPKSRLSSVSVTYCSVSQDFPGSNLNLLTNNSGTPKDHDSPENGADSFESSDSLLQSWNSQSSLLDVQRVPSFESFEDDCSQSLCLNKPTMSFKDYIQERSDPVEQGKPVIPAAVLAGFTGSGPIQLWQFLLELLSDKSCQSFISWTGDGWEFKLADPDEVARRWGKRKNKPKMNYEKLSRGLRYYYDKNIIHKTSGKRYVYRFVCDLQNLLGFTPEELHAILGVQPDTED
Method in brief: as §1

SPDEF = molecular target: T9, SPDEF (Homo sapiens, UniProt O95238 1-335); settings: protein: recombinant; tags: N-terminal GST; dsDNA, one strand shown
T9 sequence: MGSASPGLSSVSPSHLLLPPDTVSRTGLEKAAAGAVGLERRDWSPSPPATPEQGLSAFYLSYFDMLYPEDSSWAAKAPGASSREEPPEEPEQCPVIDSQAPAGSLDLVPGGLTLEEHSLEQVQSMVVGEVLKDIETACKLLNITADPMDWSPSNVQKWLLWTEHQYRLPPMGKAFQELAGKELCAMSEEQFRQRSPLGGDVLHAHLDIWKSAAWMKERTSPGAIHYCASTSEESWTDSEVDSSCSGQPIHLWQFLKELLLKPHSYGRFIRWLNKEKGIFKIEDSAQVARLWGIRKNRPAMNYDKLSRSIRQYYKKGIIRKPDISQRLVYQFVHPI
Method in brief: as §1

ETV7 = molecular target: T10, ETV7 (Homo sapiens, UniProt Q9Y603 1-341); settings: protein: recombinant; tags: N-terminal GST; dsDNA, one strand shown
T10 sequence: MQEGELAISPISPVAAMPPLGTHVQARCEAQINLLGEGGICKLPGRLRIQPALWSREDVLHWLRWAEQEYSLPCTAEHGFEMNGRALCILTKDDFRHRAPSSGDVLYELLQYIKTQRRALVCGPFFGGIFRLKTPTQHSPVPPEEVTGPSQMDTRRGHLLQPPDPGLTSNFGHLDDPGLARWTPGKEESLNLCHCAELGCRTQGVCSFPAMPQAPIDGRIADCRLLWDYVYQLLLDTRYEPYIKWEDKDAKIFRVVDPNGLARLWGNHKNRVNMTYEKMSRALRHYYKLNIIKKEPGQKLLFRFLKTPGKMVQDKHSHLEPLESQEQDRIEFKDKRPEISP
Method in brief: as §1

ELF5 = molecular target: T11, ELF5 (Homo sapiens, UniProt Q9UKW6-2 1-255); settings: protein: recombinant; tags: N-terminal GST; dsDNA, one strand shown
T11 sequence: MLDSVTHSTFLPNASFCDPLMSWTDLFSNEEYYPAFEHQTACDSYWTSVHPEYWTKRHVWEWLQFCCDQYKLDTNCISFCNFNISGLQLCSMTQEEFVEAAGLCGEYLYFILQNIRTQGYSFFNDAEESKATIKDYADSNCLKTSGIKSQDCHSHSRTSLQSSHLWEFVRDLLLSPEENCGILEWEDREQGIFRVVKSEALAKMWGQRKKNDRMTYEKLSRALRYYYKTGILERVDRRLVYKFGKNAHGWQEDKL
Method in brief: as §1

ETV3 = molecular target: T12, ETV3 (Homo sapiens, UniProt P41162-2 1-143); settings: protein: recombinant; tags: N-terminal GST; dsDNA, one strand shown
T12 sequence: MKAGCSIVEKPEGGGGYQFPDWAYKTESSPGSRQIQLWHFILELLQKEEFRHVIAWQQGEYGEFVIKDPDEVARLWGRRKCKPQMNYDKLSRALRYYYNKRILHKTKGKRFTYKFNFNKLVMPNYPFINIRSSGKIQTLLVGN
Method in brief: as §1

ETV6 = ETV6 (Homo sapiens, UniProt P41212 1-452); settings: protein: recombinant; tags: N-terminal GST; dsDNA, one strand shown
ETV6, sequence (P41212 whole entry): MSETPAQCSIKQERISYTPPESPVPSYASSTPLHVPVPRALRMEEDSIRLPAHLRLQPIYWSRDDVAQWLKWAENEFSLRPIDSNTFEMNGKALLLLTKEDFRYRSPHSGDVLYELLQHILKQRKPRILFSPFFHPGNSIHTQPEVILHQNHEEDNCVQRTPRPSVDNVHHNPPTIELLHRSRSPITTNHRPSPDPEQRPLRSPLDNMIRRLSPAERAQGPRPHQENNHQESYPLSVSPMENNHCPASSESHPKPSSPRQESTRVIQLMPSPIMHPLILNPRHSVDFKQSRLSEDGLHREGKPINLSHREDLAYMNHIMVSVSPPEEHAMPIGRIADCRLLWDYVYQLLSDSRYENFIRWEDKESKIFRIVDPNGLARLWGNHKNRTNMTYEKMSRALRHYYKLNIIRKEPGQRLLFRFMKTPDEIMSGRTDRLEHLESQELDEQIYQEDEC
Method in brief: as §1

## TCCTGG
FEV
  binding signal: 1.46 fold enrichment (6-mer frequency, TF over GST control)
ETV5
  binding signal: 1.68 fold enrichment (6-mer frequency, TF over GST control)
HSF1
  binding signal: 1.29 fold enrichment (6-mer frequency, TF over GST control)
SPIC
  binding signal: 1.54 fold enrichment (6-mer frequency, TF over GST control)
ELF4
  binding signal: 1.53 fold enrichment (6-mer frequency, TF over GST control)
ELK4
  binding signal: 1.38 fold enrichment (6-mer frequency, TF over GST control)
ETV2
  binding signal: 2.03 fold enrichment (6-mer frequency, TF over GST control)
ELF3
  binding signal: 1.17 fold enrichment (6-mer frequency, TF over GST control)
CRX
  binding signal: 1.27 fold enrichment (6-mer frequency, TF over GST control)
ETV1
  binding signal: 1.68 fold enrichment (6-mer frequency, TF over GST control)
ERF
  binding signal: 1.43 fold enrichment (6-mer frequency, TF over GST control)
ETV3L
  binding signal: 1.83 fold enrichment (6-mer frequency, TF over GST control)
ETS2
  binding signal: 1.82 fold enrichment (6-mer frequency, TF over GST control)
SPDEF
  binding signal: 2.13 fold enrichment (6-mer frequency, TF over GST control)
ETV7
  binding signal: 1.56 fold enrichment (6-mer frequency, TF over GST control)
ELF5
  binding signal: 2.35 fold enrichment (6-mer frequency, TF over GST control)
ETV3
  binding signal: 1.74 fold enrichment (6-mer frequency, TF over GST control)
ETV6
  binding signal: 1.77 fold enrichment (6-mer frequency, TF over GST control)
